Drawing on PubChem BioAssay (NCI), this text covers growth for 14 molecules.

About 83,000 compounds went through this panel and 20% of them were active in at least one assay; those are over-represented in the sample as a whole.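 Growth was measured after 48 h exposure to one concentration of compound in 96-well plates. Values under 10 count as active.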 Calls of active or inactive are those of the source.

The subject of the experiment is HL-60(TB) leukemia. Briefly: NCI-60 one-dose screen, 48 h (100 = growth as untreated, 0 = no growth, -100 = all killed). Conditions: 10 µM unless noted.
With `Cc1[nH]c(C(=O)Nc2ccccc2OCc2cccc(C(=O)NCCN)c2)cc1Cl`, the growth is 89.6% (inactive).

As for `O=C(CSc1nnc(-c2cccs2)n1-c1ccccc1)Nc1ccccc1`, the growth was 76% (inactive).

Consider `CCOC(=O)c1c(Nc2ccccc2)nn2c(-c3ccccc3)ccnc12`, for which the growth is 80.7% (inactive).

With `O=C1c2cc(Br)ccc2-n2c1nc1cc(Br)ccc1c2=O`, the growth is 80% (inactive).

Turning to `Cc1nn(-c2ccc(Cl)cc2)c(C)c1N=Nc1ccc2oc(=O)ccc2c1`, the growth is 93.5% (inactive).

For `O=C(Nc1cccc(-c2nc(-c3ccc(NC(=O)c4cccs4)cc3Cl)no2)c1)Nc1ccc(NC(=O)C2CC2)c(C(F)(F)F)c1`, the growth is 6.9% (active).

Regarding `CCN1CCN(c2cc(C(=O)Nc3nc4ccc(Oc5ccnc(C(=O)NC)c5)cc4s3)cc(C(F)(F)F)c2)CC1`, the growth was 18.7% (inactive).

Turning to `O=C(NNc1nc2cc(F)ccc2n2cncc12)c1cnccn1`, the growth is 10.8% (inactive).

With `O=C(/C=C1\C=CN(CCCCCCF)c2ccccc21)n1ccc2ccccc21`, the growth was 109% (inactive).

As to `O=C(/C=C/c1cc(Cl)ccc1Cl)Nc1ncc(Cc2ccc(Cl)cc2)s1`, the growth was -7.21% (active).

In the case of `Nc1ccccc1NC(=O)c1ccc(NC(=O)C/C=C/c2cccnc2)cn1`, the growth is 8.93% (active).

Turning to `NS(=O)(=O)c1ccc(-n2cc(CN3CCCCC3)nn2)cc1`, the growth was 101% (inactive).

`COc1ccc(C(C)=C(c2ccc(OCCN(C)C)cc2)c2ccc(OCCN(C)C)cc2)cc1`: the growth is -63.3% (active).

As for `Cc1cc(Cl)cc(NS(=O)(=O)c2ccc(-c3cnc(C4CC4)o3)cc2)c1`, the growth was -4.23% (active).
